The source of these data is PubChem BioAssay.

The structures appear in SMILES notation. Activity calls are given as the source filed them.

Assay [1] is described as follows: small molecules captured by biotinylated probe aFSTL3 – biochemical, small-molecule microarray, fluorescence 635/667, stem cell growth factor project, primary screen (AID 1064).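 Further: measures binding of the biotinylated anti-FSTL3 antibody to printed compounds.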 The conditions noted are these: higher = more signal.
Assay [2] in a line: binders from COS7 lysate, DM2A8 probe, primary screen, torsin A project, cell lysate, small-molecule microarray, fluorescence 635/667 (AID 1065). The conditions noted are these: higher = more signal, COS7 lysate expressing mutant human TOR1A.
Assay [3] in a line: small molecules captured by biotinylated probe aFGF2 – biochemical, small-molecule microarray, fluorescence 635/667, stem cell growth factor project, primary screen (AID 1067).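 Further: measures binding of biotinylated aFGF2 protein to printed compounds on slides; z-score merges feature fluorescence and signal-to-noise across triplicate slides.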 The following applies: higher = more signal.
Assay [4] can be described thus: small molecules captured by biotinylated probe aFGF10 – biochemical, small-molecule microarray, fluorescence 635/667, stem cell growth factor project, primary screen (AID 1071).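 Further: score merges 667 nm spot intensity and signal to noise from triplicate slides.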 The following applies: higher = more signal.
In assay [5] the target is Neurogenic locus notch homolog protein 2 (Homo sapiens) (UniProt Q04721). As to the kind of experiment: small molecules binding Notch2 protein – biochemical, small-molecule microarray, 635 nm fluorescence, stem cell growth factors, primary screen (AID 1073). The conditions noted are these: higher = more signal.
Assay [6] deals with Pro-neuregulin-1, membrane-bound isoform (Homo sapiens) (UniProt Q02297). Description: small molecules binding neuregulin-1 protein – biochemical, small-molecule microarray, fluorescence 635/667, psychiatric disease protein project, primary screen (AID 1075).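 Further: score combines 667 nm spot fluorescence with signal to noise.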 The conditions noted are these: NRG1 binding, 635 nm fluorescence, higher = more signal.
For assay [7], the system named is Neuregulin-1 EGF-like domain. As to the kind of experiment: small molecules binding NRG1 EGF domain – biochemical, small-molecule microarray, 635 nm fluorescence, primary screen (AID 1081).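 Further: binding of the protein to compounds printed on small-molecule microarray slides.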 The conditions noted are these: higher = more signal.
Assay [8] is described as follows: FRG1 expression reporter modulators in myotubes – cell-based, C2C12 myotubes, firefly/Renilla luciferase, luminescence, FRG1 inhibition for FSHD, primary screen (AID 1084). The following applies: FRG1 promoter luciferase, higher = more signal, called active from +8 up or from −8 down.
A short description of assay [9]: small molecules captured by biotinylated probe aFST – biochemical, small-molecule microarray, fluorescence 635/667, stem cell growth factor project, primary screen (AID 1086).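 Further: score merges 667 nm fluorescence with signal-to-noise of each printed compound spot.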 The following applies: higher = more signal.
Assay [10] is described as follows: binders of probe aHhip on microarray, primary screen, stem cell growth factor project, biochemical, small-molecule microarray, fluorescence 635/667 (AID 1087).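 Further: score merges spot fluorescence at 667nm with spot signal to noise ratio.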 The following applies: higher = more signal.
Assay [11] relates to PRMT1 (protein arginine N-methyltransferase 1). Description: small molecules binding arginine methyltransferase PRMT1 – biochemical, small-molecule microarray, 635 nm fluorescence, primary screen (AID 1088).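 Further: binding of Prmt1 protein to compounds spotted on small-molecule microarray slides.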 The following applies: higher = more signal.
The nature of assay [12]: growth effects on S. cerevisiae YJM789 – YJM789 clinical isolate, OD600, 24 h, basal, primary screen (AID 1089).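 Further: growth of clinical yeast isolate S. cerevisiae YJM 789 seeded 1000 cells per well; test concentration not given here.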 The conditions noted are these: higher = more signal, called active from +8 up or from −8 down.
Assay [13] can be described thus: S. pombe growth modifiers, basal conditions – strain 972, OD600, 24 h, no modulator, primary screen (AID 1090).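 Further: basal condition with compound alone and no growth modifier present; test concentration not given here.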 The conditions noted are these: S. pombe 972 growth, higher = more signal, called active from +8 up or from −8 down.
A short description of assay [14]: budding yeast growth modifiers under rapamycin – strain BY4716, OD600, 96 h, primary screen (AID 1091). Further: test concentration not given here. The conditions noted are these: S. cerevisiae BY4716 + rapamycin, higher = more signal, called active from +8 up or from −8 down.
Assay [15] addresses Torsin-1A-interacting protein 2 (Homo sapiens) (UniProt Q8NFQ8). Description: small molecules binding lysate-expressed LULL1 – cell lysate, human LULL1 lysate, 635/667 nm fluorescence, primary screen (AID 1092).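 Further: probe is lysate of COS7 cells overexpressing human LULL1; score merges per-feature 667 nm fluorescence with signal-to-noise.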 The following applies: small-molecule microarray, hLULL1 lysate binding, 635 nm fluorescence; higher = more signal.
Assay [16] is described as follows: optical density change of DRC41 E. coli – strain DRC41, OD650, 24 h, E. coli filamentation project, primary screen (AID 1093).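 Further: MC1000 strain lacking acrAB efflux and sulA so SOS filamentation is blocked; test concentration not given here.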 The conditions noted are these: E. coli DRC41 growth, higher = more signal, called active from +8 up or from −8 down.
Assay [17] is described as follows: probe aLefty2 binding to arrayed compounds – biochemical, biotinylated probe, 635/667 nm fluorescence, primary screen (AID 1094).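 Further: score merges spot fluorescence near 667 nm with spot signal-to-noise ratio.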 The following applies: small-molecule microarray, higher = more signal.
Assay [18] has as its system Noggin (protein binding on small-molecule microarray). As to the kind of experiment: small molecules binding Noggin protein – biochemical, 635/667 nm fluorescence, primary screen (AID 1095).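 Further: score merges 667 nm feature fluorescence with signal to noise over triplicate slides.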 The following applies: 635 nm fluorescence, higher = more signal.
In assay [19] the target is Neurogenic locus notch homolog protein 3 (Homo sapiens) (UniProt Q9UM47). Description: small molecules binding NOTCH3 protein – biochemical, 635/667 nm fluorescence, primary screen (AID 1096). The following applies: small-molecule microarray, 635 nm fluorescence, higher = more signal.
The nature of assay [20]: probe aEGFR binding to arrayed compounds – biochemical, biotinylated probe, 635/667 nm fluorescence, primary screen (AID 1097).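 Further: probe is a biotinylated anti-EGFR antibody binding compounds printed on slides; score combines fluorescence near 667 nm and signal to noise of each spot.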 The conditions noted are these: small-molecule microarray, higher = more signal.

Sequence of Neurogenic locus notch homolog protein 2 (Homo sapiens) (Q04721 whole entry, looked up, canonical isoform): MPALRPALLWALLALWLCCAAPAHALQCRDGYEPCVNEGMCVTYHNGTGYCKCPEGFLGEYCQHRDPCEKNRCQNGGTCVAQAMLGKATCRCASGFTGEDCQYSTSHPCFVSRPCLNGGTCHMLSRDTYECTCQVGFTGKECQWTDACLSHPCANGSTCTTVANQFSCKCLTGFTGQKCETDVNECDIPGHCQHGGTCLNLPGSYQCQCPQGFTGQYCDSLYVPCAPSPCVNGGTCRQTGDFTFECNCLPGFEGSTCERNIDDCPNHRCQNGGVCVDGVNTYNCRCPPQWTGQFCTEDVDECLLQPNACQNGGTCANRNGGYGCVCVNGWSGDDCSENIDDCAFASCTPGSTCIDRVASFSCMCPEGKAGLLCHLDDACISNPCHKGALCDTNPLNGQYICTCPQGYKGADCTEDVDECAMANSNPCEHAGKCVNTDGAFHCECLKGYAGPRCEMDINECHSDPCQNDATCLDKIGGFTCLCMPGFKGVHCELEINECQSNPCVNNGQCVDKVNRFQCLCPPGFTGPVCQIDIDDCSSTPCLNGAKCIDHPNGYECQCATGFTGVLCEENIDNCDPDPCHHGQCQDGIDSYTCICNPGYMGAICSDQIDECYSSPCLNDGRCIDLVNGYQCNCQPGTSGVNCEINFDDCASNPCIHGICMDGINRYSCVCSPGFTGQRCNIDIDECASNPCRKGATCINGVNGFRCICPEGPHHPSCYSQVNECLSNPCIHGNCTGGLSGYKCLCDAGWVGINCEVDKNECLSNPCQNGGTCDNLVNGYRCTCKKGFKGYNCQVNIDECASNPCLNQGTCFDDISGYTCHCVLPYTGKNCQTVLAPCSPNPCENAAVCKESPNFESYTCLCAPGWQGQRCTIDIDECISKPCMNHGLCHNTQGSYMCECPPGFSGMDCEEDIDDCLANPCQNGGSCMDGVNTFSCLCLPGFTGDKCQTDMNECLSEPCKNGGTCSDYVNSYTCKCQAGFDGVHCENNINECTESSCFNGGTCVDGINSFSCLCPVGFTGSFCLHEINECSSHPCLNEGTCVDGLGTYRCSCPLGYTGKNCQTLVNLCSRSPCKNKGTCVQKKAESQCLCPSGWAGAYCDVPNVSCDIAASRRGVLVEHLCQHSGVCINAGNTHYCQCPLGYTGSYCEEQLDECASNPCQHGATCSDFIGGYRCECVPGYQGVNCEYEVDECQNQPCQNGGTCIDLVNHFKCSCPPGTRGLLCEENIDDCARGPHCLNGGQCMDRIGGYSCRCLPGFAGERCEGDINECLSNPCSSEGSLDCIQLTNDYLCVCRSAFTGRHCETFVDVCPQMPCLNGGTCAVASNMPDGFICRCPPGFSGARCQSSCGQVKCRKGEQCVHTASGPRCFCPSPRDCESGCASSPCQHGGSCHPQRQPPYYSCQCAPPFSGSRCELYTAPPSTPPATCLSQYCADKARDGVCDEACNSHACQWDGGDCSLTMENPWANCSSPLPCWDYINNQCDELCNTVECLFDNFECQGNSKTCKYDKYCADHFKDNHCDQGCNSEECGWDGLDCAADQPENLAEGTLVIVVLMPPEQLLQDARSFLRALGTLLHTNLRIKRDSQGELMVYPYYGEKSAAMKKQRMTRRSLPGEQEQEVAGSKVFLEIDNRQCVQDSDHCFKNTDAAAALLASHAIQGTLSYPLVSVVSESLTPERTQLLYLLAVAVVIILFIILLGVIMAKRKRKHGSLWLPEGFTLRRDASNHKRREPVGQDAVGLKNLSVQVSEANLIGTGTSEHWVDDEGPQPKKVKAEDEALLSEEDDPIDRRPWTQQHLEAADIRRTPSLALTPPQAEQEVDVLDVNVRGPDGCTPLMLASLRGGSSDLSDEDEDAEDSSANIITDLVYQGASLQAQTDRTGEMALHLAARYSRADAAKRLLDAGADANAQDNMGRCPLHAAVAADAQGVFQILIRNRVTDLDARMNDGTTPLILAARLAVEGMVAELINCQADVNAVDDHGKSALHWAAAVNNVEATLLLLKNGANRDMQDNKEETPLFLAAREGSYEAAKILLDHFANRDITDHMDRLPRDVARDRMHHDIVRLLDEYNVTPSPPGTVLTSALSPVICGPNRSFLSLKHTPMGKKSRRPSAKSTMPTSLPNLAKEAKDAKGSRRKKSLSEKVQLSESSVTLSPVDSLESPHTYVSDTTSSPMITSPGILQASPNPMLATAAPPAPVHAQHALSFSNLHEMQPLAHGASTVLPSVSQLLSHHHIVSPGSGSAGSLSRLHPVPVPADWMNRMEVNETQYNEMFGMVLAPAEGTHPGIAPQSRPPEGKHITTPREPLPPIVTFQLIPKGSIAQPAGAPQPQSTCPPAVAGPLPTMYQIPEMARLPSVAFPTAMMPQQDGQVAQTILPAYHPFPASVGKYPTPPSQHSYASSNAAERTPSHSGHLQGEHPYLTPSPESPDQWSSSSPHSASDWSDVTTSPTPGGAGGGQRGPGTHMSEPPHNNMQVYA
Sequence of Torsin-1A-interacting protein 2 (Homo sapiens) (Q8NFQ8 whole entry, looked up): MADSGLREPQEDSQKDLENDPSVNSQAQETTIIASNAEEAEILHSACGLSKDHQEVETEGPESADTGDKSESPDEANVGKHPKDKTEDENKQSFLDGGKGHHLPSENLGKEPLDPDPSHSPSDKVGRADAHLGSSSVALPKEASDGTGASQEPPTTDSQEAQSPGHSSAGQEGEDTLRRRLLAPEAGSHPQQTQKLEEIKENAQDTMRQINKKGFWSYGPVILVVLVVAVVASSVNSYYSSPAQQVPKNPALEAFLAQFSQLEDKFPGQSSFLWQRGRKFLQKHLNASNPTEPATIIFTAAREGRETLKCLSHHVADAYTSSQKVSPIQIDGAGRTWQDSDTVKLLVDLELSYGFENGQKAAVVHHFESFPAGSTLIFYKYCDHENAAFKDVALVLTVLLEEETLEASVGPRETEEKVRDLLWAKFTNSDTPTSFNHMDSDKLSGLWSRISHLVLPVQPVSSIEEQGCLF
Sequence of Pro-neuregulin-1, membrane-bound isoform (Homo sapiens) (Q02297 whole entry, looked up, the tested form may be a part, canonical isoform): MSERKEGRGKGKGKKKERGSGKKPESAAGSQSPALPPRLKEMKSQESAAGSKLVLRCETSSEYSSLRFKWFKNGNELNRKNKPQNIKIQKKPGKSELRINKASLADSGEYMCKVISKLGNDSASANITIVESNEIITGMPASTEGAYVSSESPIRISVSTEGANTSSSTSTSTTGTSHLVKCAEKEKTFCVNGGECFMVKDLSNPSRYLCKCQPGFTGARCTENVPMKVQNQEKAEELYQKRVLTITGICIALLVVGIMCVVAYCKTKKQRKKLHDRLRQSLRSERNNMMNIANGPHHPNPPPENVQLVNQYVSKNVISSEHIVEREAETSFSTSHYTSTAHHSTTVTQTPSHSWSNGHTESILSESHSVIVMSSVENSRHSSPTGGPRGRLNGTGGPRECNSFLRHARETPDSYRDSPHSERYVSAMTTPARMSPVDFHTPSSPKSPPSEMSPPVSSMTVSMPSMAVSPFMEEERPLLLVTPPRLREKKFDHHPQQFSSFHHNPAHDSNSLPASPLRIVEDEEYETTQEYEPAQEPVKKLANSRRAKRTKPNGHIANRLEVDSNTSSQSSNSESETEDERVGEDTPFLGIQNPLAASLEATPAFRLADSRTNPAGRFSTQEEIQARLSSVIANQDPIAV

Take `C#CCCCON=C1C[C@@H](O)[C@@H](O)[C@@H]2[C@@H]3C(=O)N(Cc4ccc5c(c4)OCO5)C(=O)[C@@H]3CC[C@H]12`: the composite z-score is -0.264 in assay [1]; 0.933 in [2]; -0.0533 in [3]; 0.716 in assay [4]; 0.624 in assay [5]; 0.662 in assay [6]. Moreover, the composite z-score in [7] was 0.695; in [9] it was -0.0042; in [10], -0.342; in assay [11] it was 1.01; in assay [15], 2.79; in assay [17], -0.0835. Also, the composite z-score was 1.66 in assay [18], 0.513 in assay [19] and -0.02 in assay [20]. Moreover, the z-score is 0.523 (inactive) in [8]; -0.216 (inactive) in assay [12]; 0.518 (inactive) in assay [13]; -0.257 (inactive) in [14]; 0.523 (inactive) in [16].
Turning to `COC(=O)Cn1c(C(=O)N2CCCC2)cc2c1C[C@H]1CN(C(=O)c3ccccc3)[C@@](Cc3ccccc3)(C(=O)OC)[C@@H]21`, the composite z-score was 0.0841 in [1]; -0.0841 in assay [2]; 0.0915 in [3]; 0.381 in [4]; 1.56 in assay [5]; 1.96 in assay [6]. Also, the composite z-score was 1.17 in assay [7]; 0.76 in assay [9]; -0.119 in assay [10]; -0.257 in [11]; 2.52 in assay [15]; 0.302 in assay [17]. Besides, the figures for the composite z-score in assay [18], in assay [19] and in assay [20] were -0.455, 0.74 and 0.168, respectively. Besides, the z-score in [8] is 1.07 (inactive); in assay [12], 0.316 (inactive); in assay [13], 1.23 (inactive); in [14], 0.651 (inactive); in assay [16], 0.214 (inactive).
For the molecule `Cc1ccc(S(=O)(=O)N2[C@@H](c3ccccc3)C(C(=O)O)=CC[C@H]2c2ccccc2)cc1`, the composite z-score in [1] was -0.0332; in [2], -0.0906; in assay [3], -0.0502; in assay [4], 0.693; in assay [5], 1.44; in assay [6], 1.06. The composite z-score in assay [7] is 1.38; in assay [9], 0.273; in [10], 0.0854; in assay [11] it was -0.116; in assay [15] it was 3.4; in assay [17], -0.0096. The composite z-score was -0.208 in [18], 0.622 in [19] and 0.0731 in [20]. Moreover, the z-score is -2.89 (inactive) in assay [8]; -0.12 (inactive) in assay [12]; -0.422 (inactive) in assay [13]; 0.0034 (inactive) in assay [14]; -1.76 (inactive) in assay [16].
On to `COc1cccc([C@@H]2[C@@H](C)CC[C@H]3C(=O)N(C)[C@@H](C(C)C)C(=O)N23)c1`, for which the composite z-score in [1] was -0.413; in assay [2], 0.353; in [3], -0.174; in [4], 0.391; in [5] it was 0.188; in assay [6], 0.0253. Also, the composite z-score in assay [7] was 0.475; in assay [9] it was -0.0409; in assay [10] it was 0.154; in assay [11], -0.652; in assay [15], 0.21; in [17], -0.0113. In addition, the composite z-score in assay [18] is 0.375; in [19], 0.374; in assay [20] it was -0.111. Besides, the z-score in assay [8] was 0.056 (inactive); in assay [12], -0.0534 (inactive); in assay [13], -0.719 (inactive); in [14], 0.369 (inactive); in [16], 0.652 (inactive).
For `COc1cc(CO)cc(I)c1O[C@H]1C=C(C(=O)NCCO)C[C@@H](NCCc2c[nH]c3ccccc23)[C@@H]1O`, the composite z-score in assay [1] is 0.318; in [2], 0.52; in assay [3], 0.0019; in [4], 1.01; in assay [5], 0.832; in assay [6], -0.0224. The composite z-score is 1.01 in assay [7]; 0.714 in [9]; -0.184 in [10]; 1.39 in assay [11]; 0.499 in assay [15]; 0.341 in assay [17]. In addition, the composite z-score in [18] was 0.947; in assay [19], 0.705; in assay [20], 0.192. The z-score in assay [8] was -0.389 (inactive); in [12], 0.004 (inactive); in [13] it was -12.4 (active); in [14] it was -2.09 (inactive); in [16], 2.12 (inactive).
